Experimental data published in PubChem BioAssay (NCATS).
Records with an inconclusive call do not appear. Active and inactive are the calls of the source. Calls follow the shape of the dose curve; as a rule, active = well fitted inhibition curve with a large enough effect; inconclusive = small, poorly fitted or top-dose-only effect; inactive = no such curve, though single readings can be large or run the other way.

Target: Retinaldehyde dehydrogenase 3 (Homo sapiens) (UniProt P47895)
Assay: qHTS for Inhibitors of the Aldehyde Dehydrogenase Family (ALDH1A3) Primary screen (AID 2061315);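 also: plate controls were DMSO vehicle for no effect and reference inhibitor for full effect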
Details: ALDH inhibition qHTS; series mostly up to 56 µM; activity change, negative = inhibition: at the top concentration

| SMILES | activity change, negative = inhibition |
| --- | --- |
| C[C@@H]1O[C@@H](O[C@H]2[C@@H]3C=CO[C@@H](O[C@@H]4O[C@H](CO)[C@@H](O)[C@H](O)[C@H]4O)[C@@H]3[C@@]3(CO)O[C@@H]23)[C@H](OC(=O)/C=C/c2ccc(O)cc2)[C@H](O)[C@H]1O | -15.4% [at 16.9 µM] (inactive) |
| C[C@H](N)C(=O)N[C@@H](Cc1ccc(O)cc1)C(=O)N1CCC[C@H]1C(=O)NCC(=O)N[C@@H](CCCCN)C(=O)N[C@@H](Cc1ccccc1)C(N)=O | -9.63% [at 11.2 µM] (inactive) |
| CC1(C)CC[C@]2(C(=O)O[C@@H]3O[C@H](CO)[C@@H](O)[C@H](O)[C@H]3O)CC[C@]3(C)C(=CCC4[C@@]5(C)C[C@@H](O)[C@H](O)[C@@](C)(CO)C5CC[C@]43C)C2C1 (some centres undefined) | 15.3% [at 16.9 µM] (inactive) |
| COC(=O)C1=COC(OC2OC(CO)C(O)C(O)C2O)C2C(C)C(OC(C)=O)C(OC(=O)c3ccccc3)C12 (centres undefined) | -10.7% [at 28 µM] (inactive) |
